Here are results for 35 compounds from ChEMBL document CHEMBL3433997, “St. Jude Leishmania screening dataset” (2016).

Assay type in all cases: functional
The target in assay [1] is Solute carrier family 2, facilitated glucose transporter member 1 (Homo sapiens) (UniProt P11166). In words: ST_JUDE_LEISH: Cytotoxicity at 2uM final concentration against transgenic Leishmania Mexicana promastigotes LmGLUT1 that are glucose transport deficient and complemented with the human glucose transporter GLUT1. Activity is measured by DNA content using SYBR green in vitro.

In assay [2] the target is Hexose transporter 1 (Plasmodium falciparum) (UniProt O97467). The experiment in a line: ST_JUDE_LEISH: Cytotoxicity at 2uM final concentration against transgenic Leishmania Mexicana promastigotes LmPfHT that are glucose transport deficient and complemented with the Plasmodium falciparum hexose transporter. Activity is measured by DNA content using SYBR green in vitro.

In assay [3] the target is Glucose transporter (Leishmania mexicana) (UniProt O61059). The experiment in a line: ST_JUDE_LEISH: Cytotoxicity at 2uM final concentration against transgenic Leishmania Mexicana promastigotes LmGT2 that are glucose transport deficient and complemented with the L. Mexicana glucose transporter 2. Activity is measured by DNA content using SYBR green in vitro.

Chain of Solute carrier family 2, facilitated glucose transporter member 1 (Homo sapiens) (P11166 whole entry): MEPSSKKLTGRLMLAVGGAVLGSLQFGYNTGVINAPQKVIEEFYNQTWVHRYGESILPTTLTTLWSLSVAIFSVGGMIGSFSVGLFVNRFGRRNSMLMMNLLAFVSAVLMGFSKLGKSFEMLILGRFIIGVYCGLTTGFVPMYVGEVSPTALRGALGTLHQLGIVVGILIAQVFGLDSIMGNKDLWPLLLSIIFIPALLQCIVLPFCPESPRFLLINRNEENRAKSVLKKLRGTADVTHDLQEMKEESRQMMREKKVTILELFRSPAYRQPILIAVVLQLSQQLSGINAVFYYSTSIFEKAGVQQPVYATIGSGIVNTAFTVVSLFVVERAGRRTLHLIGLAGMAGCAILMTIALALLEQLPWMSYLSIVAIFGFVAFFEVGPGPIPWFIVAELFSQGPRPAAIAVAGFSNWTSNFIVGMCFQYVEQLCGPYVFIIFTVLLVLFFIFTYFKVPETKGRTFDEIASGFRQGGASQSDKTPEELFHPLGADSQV

For the compound `O=C1CCCN1CCCNCc1ccc(-c2cccc(-c3nc4cc(C(F)(F)F)ccc4[nH]3)c2)cc1`, the inhibition in assay [1] was 1.71%; in assay [2], -0.32%; in assay [3], -0.5%.
For `CC(C)C1=CC(=NOS(=O)(=O)c2ccccc2)C=C(C(C)C)C1=O`, the inhibition in assay [1] was 0.62%; in assay [2], 4.11%; in assay [3], -0.38%.
As for `O=C(Cc1ccc[n+]([O-])c1)Nc1cccc(-c2cccc(-c3nc4cc(F)ccc4[nH]3)c2)c1`, the figures for the inhibition in assay [1], in assay [2] and in assay [3] were 1.61%, 1.76% and 4.13%, respectively.
Consider `CCCCCCCCCCN1C(=O)C2C(CCCCNC(C)=O)NC3(C(=O)N(Cc4ccc(C(C)(C)C)cc4)c4ccccc43)C2C1=O` (stereo not given), for which the inhibition in assay [1] is 9.76%; in assay [2], 9.32%; in assay [3] it was 3.53%.
As for `NCCNS(=O)(=O)c1ccc(-c2ccnc3[nH]c(-c4ccncc4)cc23)cc1`, the inhibition in assay [1] came to 0.72%; in assay [2], 1.19%; in assay [3] it was 0.62%.
For `O=C(Nc1nccs1)c1sc2ccccc2c1O`, the inhibition in assay [1] stood at 3.63%; in assay [2], 2.26%; in assay [3], 1.45%.
The matching figures for `Fc1ccc(Nc2ccnc3cc(-c4cccc(CN5CCCCC5)c4)ccc23)c(Cl)c1`: 4.23%, 3.95% and 3.3%.
With `O=C(NC1CCCCN(Cc2ccccc2O)C1)c1cccc(C(F)(F)F)c1` (stereo not given), the values for the inhibition in assay [1], in assay [2] and in assay [3] were 2.43%, 1.72% and -4.05%, respectively.
`Cc1nnsc1C(=O)Nc1ccc(-c2ccc(-c3nc4ccccc4[nH]3)s2)cc1`: the inhibition in assay [1] amounted to 4.65%; in assay [2] it was 1.4%; in assay [3], 1.47%.
Turning to `NC(=O)c1cccc(C(=O)Nc2cccc(-c3ccc(-c4nc5ccccc5[nH]4)s3)c2)c1`, the inhibition in assay [1] is 1.49%; in assay [2], 1.48%; in assay [3] it was 0.12%.
For `O=C(Nc1ccc(C(=O)Oc2ccc(-c3ccccc3)cc2)cc1)N[C@@H](Cc1ccc(O)cc1)C(=O)NC1CCN(Cc2ccc(O)cc2)C1` (stereo not given in full), the inhibition in assay [1] amounted to 2.56%; in assay [2], 2.9%; in assay [3], 4.33%.
The matching figures for `O=c1cc(NCCCNCc2cccc(OC(F)(F)C(F)F)c2)[nH]c2ccccc12`: 6.11%, 7.27% and 5.78%.
On to `O=C(/C=C/c1cccc2ccccc12)NCCCCCN1CCC(c2c[nH]c3ccccc23)CC1`, for which the inhibition in assay [1] amounted to 0.55%; in assay [2], 1.35%; in assay [3], 2.9%.
For the compound `COc1cccc(OC)c1CN1CCC(N(C)CCCCCCCCCN2CCC(OC(=O)Nc3ccccc3-c3ccccc3)CC2)CC1`, the inhibition was 113% in assay [1], 108% in assay [2] and 111% in assay [3].
For the compound `Cc1cc(N)c2cc(NC(=O)CCC(=O)Nc3ccc4nc(C)cc(N)c4c3)ccc2n1`, the inhibition was found to be 5.9% in assay [1], 6.01% in assay [2] and 8.34% in assay [3].
The matching figures for `O=S(=O)(c1ccccc1C(F)(F)F)C1CC2CCC(C1)N2S(=O)(=O)c1ccc(Cl)c(C(F)(F)F)c1` (stereo not given): 4.13%, 2.35% and 0.74%.
In the same order, the values of `O=C(NCC1CCN(C/C=C/c2ccccc2)CC1)Nc1ccc(Oc2ccccc2)cc1` are 6.42%, 8.3% and 2.71%.
In the case of `O=C(/C=C/c1ccc(Cl)c(Cl)c1)NCCCCCN1CCC(NC(=O)NCCc2ccccc2)CC1`, the inhibition in assay [1] was 1.48%; in assay [2] it was 1.69%; in assay [3], -3.26%.
Turning to `COc1ccc(C(=O)CCC(=O)N(Cc2ccc(-c3ccc(CNCCc4ccc(S(C)(=O)=O)cc4)cn3)cc2)C2CC3CCC2C3)cc1F` (stereo not given), the values for the inhibition in assay [1], in assay [2] and in assay [3] were 12.7%, 9.69% and 8.16%, respectively.
Take `Cc1noc(C)c1-c1ccc2c(Nc3nccc4ccccc34)c(C(N)=O)cnc2c1`: the inhibition is 103% in assay [1], 89.7% in assay [2] and 102% in assay [3].
Consider `N#Cc1ccc(N2CCN(Cc3ccc(-c4cccc(-c5nc6ccccc6[nH]5)c4)cc3)CC2)nc1`, for which the values for the inhibition in assay [1], in assay [2] and in assay [3] were 2.3%, 1.43% and 0%, respectively.
In the same order, the values of `c1ccc(-c2cc3cccc(-c4nc5cnccc5[nH]4)c3o2)cc1` are 10.8%, 11.5% and 10.6%.
The matching figures for `Cc1ccc(CNC(=O)[C@H](CCCN)Nc2nc(Nc3ccccc3)ncc2C)cc1`: 1.37%, 0.93% and 1.15%.
In the same order, the values of `COc1cc(C(=O)N2CCOC(CCN3CCc4c(c5ccccc5n4C)C3)(c3ccc(Cl)c(Cl)c3)C2)cc(OC)c1OC` (stereo not given) are -0.35%, 0% and -1.26%.
Take `COc1ccc(OCCCN2CCN(CC(c3ccc(F)cc3)N3CCN(C(C)C)CC3)CC2)c2ccccc12` (stereo not given): the inhibition worked out at 5.57% in assay [1], 5.69% in assay [2] and 5.07% in assay [3].
For `CCc1cn(CCS(C)(=O)=O)c2ccc(C(=O)N[C@@H](Cc3ccccc3)[C@H](O)CNC(C)(C)CCCC(C)C)cc12`, the inhibition in assay [1] is 5.26%; in assay [2] it was 4.33%; in assay [3] it was 6.22%.
In the case of `OCCN1CCN(Cc2cccc(-c3ccc(-c4nc5cc(C(F)(F)F)ccc5[nH]4)s3)c2)CC1`, the inhibition in assay [1] is 2.38%; in assay [2], -3.19%; in assay [3], 0.82%.
For the compound `O=C(CN1CCN(C(=O)c2ccco2)CC1)Nc1ccccc1Br`, the inhibition in assay [1] is -1.39%; in assay [2] it was -1.64%; in assay [3], -3.97%.
`CN(C)S(=O)(=O)c1ccc(N2CCN(CCC3(c4cccc(F)c4)CCN(C(=O)C(C)(C)C)CC3)CC2)c2nonc12`: the inhibition in assay [1] came out at 9.09%; in assay [2], 8.17%; in assay [3] it was 2.89%.
The matching figures for `CCOc1ccc(N2C(N)=NC(N)=NC2(C)C)cc1`: 4.38%, 3.86% and 4.06%.
Turning to `Cc1cc2c(NC(=O)NC3CCN(Cc4ccc(Cl)c(Cl)c4)CC3)cccc2cn1`, the inhibition is 0.94% in assay [1], -0.05% in assay [2] and -3.37% in assay [3].
For `Cc1ccc2ncc(Cl)c(CCN3CCC(NCc4ccc5c(n4)NC(=O)CS5)CC3)c2n1`, the results for the inhibition in assay [1], in assay [2] and in assay [3] were 3.75%, 4.54% and 2.85%, respectively.
In the same order, the values of `COc1ccc2nccc([C@H](O)CN3CCC(NCc4nc5cccc(F)c5[nH]4)CC3)c2c1` are 3.63%, 1.1% and 2.36%.
On to `CC(=O)c1cccc(S(=O)(=O)NCCCNc2nc3cc(C)cc(C)c3cc2C#N)c1`, for which the inhibition in assay [1] is -0.68%; in assay [2], 1.78%; in assay [3], -1.77%.
`Cc1cc(N)c2cc(NC(=O)c3cc4ccccc4s3)ccc2n1`: the inhibition in assay [1] was -0.05%; in assay [2], -1.3%; in assay [3] it was -0.52%.

Usually inhibition stands for the relative decrease from the control value, in per cent.
